Assay [1] concerns the target Tyrosine-protein kinase SYK (Homo sapiens) (UniProt P43405). The note with it: at 10 µM.
For assay [2], the target named is T1, Mitogen-activated protein kinase kinase kinase 7 (Homo sapiens) (UniProt O43318).
T1 sequence (whole entry): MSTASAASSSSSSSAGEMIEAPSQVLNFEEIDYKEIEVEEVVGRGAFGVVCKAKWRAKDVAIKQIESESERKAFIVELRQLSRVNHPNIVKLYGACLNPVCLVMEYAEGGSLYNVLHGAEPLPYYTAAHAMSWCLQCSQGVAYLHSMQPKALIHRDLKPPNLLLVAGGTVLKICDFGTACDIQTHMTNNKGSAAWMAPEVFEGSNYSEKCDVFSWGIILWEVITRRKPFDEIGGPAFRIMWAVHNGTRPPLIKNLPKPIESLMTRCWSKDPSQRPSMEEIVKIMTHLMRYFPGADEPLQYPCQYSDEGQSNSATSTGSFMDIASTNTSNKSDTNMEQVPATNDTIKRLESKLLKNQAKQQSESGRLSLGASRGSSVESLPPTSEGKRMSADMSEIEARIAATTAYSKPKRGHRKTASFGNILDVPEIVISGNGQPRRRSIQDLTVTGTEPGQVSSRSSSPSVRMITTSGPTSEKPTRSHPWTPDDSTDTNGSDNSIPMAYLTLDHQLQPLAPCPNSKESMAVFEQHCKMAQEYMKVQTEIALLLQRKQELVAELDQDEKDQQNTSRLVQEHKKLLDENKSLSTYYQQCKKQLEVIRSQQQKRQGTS
As to conditions: at 1 µM.

In assay [3] the target is T1, Mitogen-activated protein kinase kinase kinase 7 (Homo sapiens). As to conditions: at 10 µM.
The target in assay [4] is T2, Serine/threonine-protein kinase TAO1 (Homo sapiens) (UniProt Q7L7X3).
T2 sequence (whole entry): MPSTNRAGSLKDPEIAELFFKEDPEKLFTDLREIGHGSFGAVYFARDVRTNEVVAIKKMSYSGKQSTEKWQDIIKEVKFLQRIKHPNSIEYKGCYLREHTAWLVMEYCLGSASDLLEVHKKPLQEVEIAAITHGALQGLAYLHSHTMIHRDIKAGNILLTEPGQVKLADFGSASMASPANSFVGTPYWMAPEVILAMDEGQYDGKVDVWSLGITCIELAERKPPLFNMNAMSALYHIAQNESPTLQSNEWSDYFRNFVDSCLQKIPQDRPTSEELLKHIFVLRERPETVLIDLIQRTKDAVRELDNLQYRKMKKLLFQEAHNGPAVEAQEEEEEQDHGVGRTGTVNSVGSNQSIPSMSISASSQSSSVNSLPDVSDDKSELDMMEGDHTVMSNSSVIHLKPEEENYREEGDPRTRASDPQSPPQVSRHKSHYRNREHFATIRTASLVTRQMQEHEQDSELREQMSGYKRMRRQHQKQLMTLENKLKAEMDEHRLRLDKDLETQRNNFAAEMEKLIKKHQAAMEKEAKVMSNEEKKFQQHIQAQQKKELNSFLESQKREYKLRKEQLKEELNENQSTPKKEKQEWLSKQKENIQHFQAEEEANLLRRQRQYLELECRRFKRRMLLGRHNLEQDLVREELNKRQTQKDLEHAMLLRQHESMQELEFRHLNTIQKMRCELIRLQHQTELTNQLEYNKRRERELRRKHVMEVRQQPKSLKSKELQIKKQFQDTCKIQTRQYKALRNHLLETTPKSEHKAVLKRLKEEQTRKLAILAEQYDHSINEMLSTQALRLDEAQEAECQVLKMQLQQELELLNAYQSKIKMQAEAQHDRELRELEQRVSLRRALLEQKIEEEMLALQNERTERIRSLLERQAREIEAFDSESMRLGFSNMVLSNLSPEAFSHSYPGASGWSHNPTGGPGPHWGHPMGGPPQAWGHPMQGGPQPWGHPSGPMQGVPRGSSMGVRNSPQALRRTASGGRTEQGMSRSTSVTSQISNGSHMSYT
The note with it: at 1 µM.

Assay [5] has as its target T2, Serine/threonine-protein kinase TAO1 (Homo sapiens). As to conditions: at 10 µM.
The target in assay [6] is T3, Serine/threonine-protein kinase TAO2 (Homo sapiens) (UniProt Q9UL54).
T3 sequence (whole entry): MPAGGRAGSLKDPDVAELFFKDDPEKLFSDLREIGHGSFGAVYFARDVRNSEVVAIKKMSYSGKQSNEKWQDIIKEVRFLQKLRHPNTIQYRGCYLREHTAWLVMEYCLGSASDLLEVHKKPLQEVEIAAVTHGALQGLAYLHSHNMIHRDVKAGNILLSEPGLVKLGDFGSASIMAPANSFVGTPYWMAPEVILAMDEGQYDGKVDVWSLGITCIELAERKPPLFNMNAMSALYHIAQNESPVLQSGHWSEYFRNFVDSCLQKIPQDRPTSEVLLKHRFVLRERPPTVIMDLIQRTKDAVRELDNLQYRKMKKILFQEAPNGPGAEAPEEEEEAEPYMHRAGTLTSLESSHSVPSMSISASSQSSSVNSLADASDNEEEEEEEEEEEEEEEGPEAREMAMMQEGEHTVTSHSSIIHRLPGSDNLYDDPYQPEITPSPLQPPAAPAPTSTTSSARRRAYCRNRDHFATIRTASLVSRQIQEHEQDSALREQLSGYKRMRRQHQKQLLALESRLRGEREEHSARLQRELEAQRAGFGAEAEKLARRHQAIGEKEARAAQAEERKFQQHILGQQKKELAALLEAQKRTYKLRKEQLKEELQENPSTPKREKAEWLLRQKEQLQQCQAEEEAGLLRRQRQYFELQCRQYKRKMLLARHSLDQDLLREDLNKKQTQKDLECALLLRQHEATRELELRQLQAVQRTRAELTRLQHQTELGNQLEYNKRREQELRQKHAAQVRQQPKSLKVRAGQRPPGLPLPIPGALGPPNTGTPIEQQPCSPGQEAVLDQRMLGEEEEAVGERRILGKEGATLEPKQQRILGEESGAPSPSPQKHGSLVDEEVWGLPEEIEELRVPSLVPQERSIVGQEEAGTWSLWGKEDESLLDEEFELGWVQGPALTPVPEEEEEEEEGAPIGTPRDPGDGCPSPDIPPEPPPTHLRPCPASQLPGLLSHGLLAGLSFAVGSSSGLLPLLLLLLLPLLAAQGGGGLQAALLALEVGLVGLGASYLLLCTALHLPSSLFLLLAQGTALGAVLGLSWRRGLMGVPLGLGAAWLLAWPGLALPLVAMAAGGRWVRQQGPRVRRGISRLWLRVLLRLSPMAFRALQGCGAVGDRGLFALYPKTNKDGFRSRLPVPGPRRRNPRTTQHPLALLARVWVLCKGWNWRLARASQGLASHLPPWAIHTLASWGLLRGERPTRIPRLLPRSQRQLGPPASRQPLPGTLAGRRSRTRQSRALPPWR
The note with it: at 10 µM.

For assay [7], the target named is T4, Serine/threonine-protein kinase TAO3 (Homo sapiens) (UniProt Q9H2K8).
T4 sequence (whole entry): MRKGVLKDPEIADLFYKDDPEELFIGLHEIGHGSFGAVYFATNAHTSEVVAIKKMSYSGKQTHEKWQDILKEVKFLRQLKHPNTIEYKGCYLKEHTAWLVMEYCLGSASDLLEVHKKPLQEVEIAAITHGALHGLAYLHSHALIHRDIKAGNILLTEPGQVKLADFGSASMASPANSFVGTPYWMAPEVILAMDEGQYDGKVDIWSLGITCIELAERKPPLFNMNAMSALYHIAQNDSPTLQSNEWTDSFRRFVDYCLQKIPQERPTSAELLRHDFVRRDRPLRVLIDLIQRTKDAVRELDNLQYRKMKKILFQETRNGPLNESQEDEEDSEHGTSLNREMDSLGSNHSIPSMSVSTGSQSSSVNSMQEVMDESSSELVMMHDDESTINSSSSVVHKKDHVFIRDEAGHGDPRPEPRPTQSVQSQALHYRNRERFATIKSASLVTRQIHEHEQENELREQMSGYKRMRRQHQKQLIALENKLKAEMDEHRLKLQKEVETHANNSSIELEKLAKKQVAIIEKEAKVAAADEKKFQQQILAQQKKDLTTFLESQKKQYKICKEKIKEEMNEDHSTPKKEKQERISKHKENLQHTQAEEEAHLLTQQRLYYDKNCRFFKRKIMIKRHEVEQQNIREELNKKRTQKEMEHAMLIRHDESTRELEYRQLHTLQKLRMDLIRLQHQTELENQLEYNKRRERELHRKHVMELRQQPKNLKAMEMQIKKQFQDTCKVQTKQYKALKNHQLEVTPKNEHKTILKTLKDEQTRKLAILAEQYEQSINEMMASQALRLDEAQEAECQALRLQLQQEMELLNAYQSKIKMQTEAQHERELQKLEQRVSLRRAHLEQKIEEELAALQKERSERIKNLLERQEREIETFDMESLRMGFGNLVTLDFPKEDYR
As to conditions: at 1 µM.

Assay [8] addresses T4, Serine/threonine-protein kinase TAO3 (Homo sapiens). As to conditions: at 10 µM.
Assay [9] has as its target T5, Serine/threonine-protein kinase TBK1 (Homo sapiens) (UniProt Q9UHD2).
T5 sequence (whole entry): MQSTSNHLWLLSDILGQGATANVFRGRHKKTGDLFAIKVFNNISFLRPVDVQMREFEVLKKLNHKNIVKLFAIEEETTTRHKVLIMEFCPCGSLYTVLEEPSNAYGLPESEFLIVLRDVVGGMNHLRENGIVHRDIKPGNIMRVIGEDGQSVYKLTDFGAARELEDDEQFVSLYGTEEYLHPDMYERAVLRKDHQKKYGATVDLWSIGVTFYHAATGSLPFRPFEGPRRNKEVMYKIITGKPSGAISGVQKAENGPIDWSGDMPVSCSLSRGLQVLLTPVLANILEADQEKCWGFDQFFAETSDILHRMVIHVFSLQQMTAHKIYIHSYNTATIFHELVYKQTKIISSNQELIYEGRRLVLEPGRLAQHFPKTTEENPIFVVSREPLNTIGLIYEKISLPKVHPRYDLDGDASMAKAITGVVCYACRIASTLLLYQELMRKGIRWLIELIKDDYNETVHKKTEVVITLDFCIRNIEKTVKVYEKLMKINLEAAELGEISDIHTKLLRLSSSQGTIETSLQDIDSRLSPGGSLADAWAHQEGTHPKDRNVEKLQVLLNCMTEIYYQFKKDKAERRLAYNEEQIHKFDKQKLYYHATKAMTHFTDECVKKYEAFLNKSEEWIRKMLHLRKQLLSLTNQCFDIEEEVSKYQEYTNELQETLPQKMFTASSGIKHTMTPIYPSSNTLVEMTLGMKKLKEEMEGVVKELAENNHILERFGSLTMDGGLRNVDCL
The note with it: at 1 µM.

Each structure is given as a SMILES string.

For the compound `O=C1c2ccccc2-[n+]2ccc3c([nH]c4ccccc43)c21`, the residual activity in [1] came to 90%; in assay [2], 93%; in [3] it was 82%; in assay [4], 96%; in assay [5] it was 86%; in [6], 90%. Besides, the residual activity was 89% in assay [7], 90% in assay [8] and 58% in assay [9].

The record behind these values is ChEMBL document CHEMBL2218924, “A broad activity screen in support of a chemogenomic map for kinase signalling research and drug discovery” (Biochem J, 2013).
